The results in this text go back to PubChem BioAssay (NCI).

This is part of a sample that, as a whole, favours compounds with a hit. Of some 79,000 tested, about 15% had one in any assay. Unmarked numbers belong to inactive results. Active and inactive are the calls of the source. No stated cut-off is given here; in the data, active means growth inhibition above about 70%; inactive means the rest.

This assay in a line: NCI Yeast Anticancer Drug Screen. Data for the mgt1 strain (AID 153). The note with it: S. cerevisiae mgt1 mutant growth inhibition, active compounds read high. As for the experimental part:
Growth inhibition of yeast strains with defined genetic alterations is measured as a screen for potential anti-cancer activity. Selected strains with alterations in DNA damage repair or cell cycle control were exposed to compounds and growth inhibition was measured relative to vehicle treated controls. The strain used in this assay is mgt1

In the case of `O=C1CC(=O)c2ccccc21`, the growth inhibition is -1% (at 1.2 µM); 0% (at 3.7 µM); 1% (at 11.0 µM); 3% (at 33.0 µM); 72% (active) (at 100.0 µM).
For `COc1cc([C@@H]2c3cc4c(cc3[C@@H](Nc3ccc(NC(=O)c5cc([N+](=O)[O-])cn5C)cc3)[C@H]3COC(=O)[C@H]23)OCO4)cc(OC)c1O` the same measures were -3%, 5%, 14%, 35% and 41%.
For `CCOC1(c2cccc([N+](=O)[O-])c2)c2ccccc2Oc2ccccc21` the same measures were 0%, -2%, 0%, 15% and 0%.
For `CC(C)OC(=O)Nc1ccc2nc(-c3cscn3)[nH]c2c1` the same measures were -5%, -7%, -15%, 4% and 98% (active).
Regarding `O=C1NC(=O)c2ccc([N+](=O)[O-])c3cccc1c23`, the growth inhibition runs as follows: (at 1.2 µM) 11%; (at 3.7 µM) 18%; (at 11.0 µM) 20%; (at 33.0 µM) 30%; (at 100.0 µM) 49%.
For `CCO/C(C)=C(/C#N)C(N)=S` the same measures were -2%, -4%, -5%, 14% and 0%.
Regarding `Nc1ncnc2c1ncn2C1OC(CO)CC1O` (stereo not given), the growth inhibition is -37% (at 1.2 µM); -3% (at 3.7 µM); 10% (at 11.0 µM); 62% (at 33.0 µM); 89% (active) (at 100.0 µM).
`CN(C)c1ccc(N=Nc2ccncc2)cc1`: the growth inhibition by setting is: (at 1.2 µM) -2%; (at 3.7 µM) 12%; (at 11.0 µM) 31%; (at 33.0 µM) 35%; (at 100.0 µM) 49%.
